Test results taken from PubChem BioAssay (NCATS).
Results filed as inconclusive are left out. Active and inactive are the calls of the source. Unless noted, the call rests on the fitted dose curve; in most records, active means well fitted curve in the direction sought with a large enough effect; inconclusive means small, poorly fitted or top-dose-only effect, or another doubt; inactive means no such curve, though single readings can be large; an effect the other way counts as inactive or inconclusive.

How the values were obtained:
[1] = target: Lysosomal acid glucosylceramidase (Homo sapiens) (UniProt P04062); test: Glucocerebrosidase-p2 (AID 348; in the data active means potency below about 10 µM; further: potency means the concentration at half of the fitted maximal effect); details: purified GBA, blue fluorogenic substrate, 40 min
In short: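 Normal human glucocerebrosidase (0.2 nM) with blue fluorogenic substrate (80 uM final) in citrate/phosphate pH 5.9 with 10mM sodium taurocholate, 0.01% tween-20; 40 min RT, NaOH/glycine stop; fluorescence Ex 365/Em 440; AC50 from a titration from 0.6 nM upwards.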

[2] = AP1 Signaling Pathway (AID 357; active means well fitted curve in either direction with a large enough effect, not every such curve was filed as active;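 further: ME-180 reporter cells stimulated with EGF at its EC50 level; on the % scale 0 is the no-effect control and ±100 the full control effect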); details: ME-180 AP-1-bla reporter, EGF-induced, beta-lactamase ratio, 5 h; at 7.69 µM (top of the series) unless noted
In short: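 Cells are seeded overnight, exposed to compound titrations and an EC50 level of EGF for 5 hours at 37 °C, then loaded with CCF4 dye for 2.5 hours. Beta-lactamase activity under the AP-1 element is read as a blue/green ratio.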

[3] = target: Cytochrome P450 1A2 (Homo sapiens) (UniProt P05177); test: p450-cyp1a2 (AID 410; calls by dose curve; further: potency means the concentration at half of the fitted maximal effect); details: recombinant CYP1A2, luciferin-ME demethylation, luminescence; series mostly up to 57 µM
In short: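 O-Demethylation of luciferin 6' methyl ether by human CYP1A2 is monitored as luciferase luminescence. Substrate sits at Km (100uM); enzyme is 20nM. Values are scaled to 57 uM furafylline as maximal inhibition.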

[4] = NFAT Signaling Pathway (AID 444; active means well fitted curve in either direction with a large enough effect, not every such curve was filed as active;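 further: carbachol stimulus at about its EC50 of 1 µM final; on the % scale 0 is the no-effect control and ±100 the full control effect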); details: Jurkat NFAT-bla M1, carbachol, beta-lactamase ratio, 5 h; at 7.69 µM (top of the series) unless noted
In short: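 Jurkat cells carrying an NFAT-driven β-lactamase reporter and co-transfected muscarinic M1 receptor were treated with compound plus carbachol (1 uM final, an EC50 level) for 5 h at 37 °C. CCF4 loading followed for 1 h at RT; 460/530 nm ratio gave %activity.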

[5] = Stat Signaling Pathway (AID 446; active means well fitted curve in either direction with a large enough effect, not every such curve was filed as active;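 further: ME-180 cervical cancer cells given 40 pM IL-6 alongside compound; SIE-controlled beta-lactamase reporter measured as 460/530 nm FRET emission ratio; on the % scale 0 is the no-effect control and ±100 the full control effect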); details: ME-180 SIE beta-lactamase reporter, IL-6 stimulated, 5 h; at 7.69 µM (top of the series) unless noted
In short: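 Emission at 460 and 530 nm (excitation 405 nm) reports SIE-controlled beta-lactamase in ME-180 cells. Cells received compound with 40 pM IL-6 for 5 hrs at 37 C; data scaled between 300 pM IL-6 and 125 nM JAK-inhibitor controls.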

[6] = target: Glucocorticoid receptor (Homo sapiens) (UniProt P04150); test: GR-EFC Redistribution (AID 451; calls by dose curve; further: potency means the concentration at half of the fitted maximal effect); details: CHO-K1 GR-EFC translocation, beta-gal luminescence, 2 h
In short: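 CHO-K1 cells stably expressing nuclear-localized β-gal enzyme acceptor and GR fused C-terminally to the enzyme donor fragment; ligand-driven nuclear translocation restores β-gal by complementation. Compounds titrated up to 46 uM final, 2 h at 37 °C; luminescence read.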

[7] = target: Mitogen-activated protein kinase 10 (Mus musculus) (UniProt Q61831); test: JNK3 AlphaScreen Assay (AID 530; active means well fitted curve in either direction with a large enough effect, not every such curve was filed as active;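 further: kinase came from lysate of stimulated human HepG2 cells; signal reports phosphorylation of biotinylated GST-cJun 1-79 at Ser73 with 10 µM ATP; on the % scale 0 is the no-effect control and ±100 the full control effect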); details: JNK3 lysate, c-Jun phosphorylation; series mostly up to 57.1 µM
In short: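 Phosphorylation of biotinylated GST-cJun(1-79) at Ser73 is measured by AlphaScreen proximity luminescence. Enzyme is JNK3 in HepG2 lysates activated with interleukin-1beta and tumor necrosis factor alpha; ATP is 10 uM final.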

[8] = target: 3',5'-cyclic-AMP phosphodiesterase 4B (Homo sapiens) (UniProt Q07343); test: qHTS Assay for Inhibitors of PDE-IV (AID 607; active means well fitted activation curve with a large enough effect in the main read-out, with a control signal flat, not every such curve was filed as active; further: % of control where 0% means no effect); details: HEK293 ACTOne CNG channel cells, membrane potential fluorescence; series mostly up to 22.9 µM
In short: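 The readout is membrane depolarisation from a cAMP-sensing CNG channel, detected with a potential dye at ex 535/em 590. Cells were HEK293-derived (endogenous PDE-IV) at 1000 cells/well, titrated up to 22.9 uM final.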

[9] = target: Cytochrome P450 3A4 (Homo sapiens) (UniProt P08684); test: qHTS Assay for Activators of Cytochrome P450 3A4 (AID 885); details: recombinant CYP3A4, Luciferin-PPXE luminescence, 60 min; series mostly up to 57.1 µM; further: nearly all actives have a fitted effect of over 65% in size
In short: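 Activators are scored by enhanced luminescence from CYP3A4 conversion of luciferin-PPXE (25uM, equal to KM) to luciferin, after 60 min at RT with an NADPH-regenerating system.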

[10] = qHTS Assay for Lipid Storage Modulators (AID 1519; calls by dose curve); details: Drosophila S3 cells, BODIPY lipid droplet/cell ratio, laser cytometry, cells loaded with oleic acid; for activity change, negative = inhibition: at 57.5 µM (top of the series)
In short: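 Cells seeded at 5,000 per well were treated with compounds over a concentration series and loaded with oleic acid (400 uM, as added). Lipid droplet fluorescence (488 nm excitation, 500-530 nm channel) was read by laser-scanning cytometry and normalized to 20 uM Triacsin C.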

[11] = target: Dual specificity protein kinase CLK4 (Homo sapiens) (UniProt Q9HAZ1); test: qHTS Assay for Inhibitors of CDC-like Kinase 4 (Kinase-Glo Assay) (AID 1770); details: recombinant Clk4, Kinase-Glo ATP depletion luminescence; series mostly up to 66.7 µM; further: nearly all actives have a fitted effect of over 65% in size; further: potency means the concentration at half of the fitted maximal effect
In short: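 Recombinant human Clk4 (25 nM) phosphorylated RS repeat peptide (100 uM) with 1 uM ATP in Tris pH 7.5/MgCl2/EGTA/DTT/Triton buffer for 4.5 h at room temperature. Residual ATP was quantified by Kinase-Glo luciferase luminescence.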

[12] = target: Dual specificity protein kinase CLK4 (Homo sapiens) (UniProt Q9HAZ1); test: qHTS Assay for Inhibitors of CDC-like Kinase 4 (ADP-Glo Assay) (AID 1771); details: recombinant CLK4, ADP-Glo luminescence; series mostly up to 80 µM; further: nearly all actives have a fitted effect of over 70% in size; further: potency means the concentration at half of the fitted maximal effect
In short: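 Compounds are pin-transferred onto substrate mix (100 uM RS peptide, 1 uM ATP), then 25 nM Clk4 is added. After 1 hr at room temperature, ADP-Glo reagent runs 45 min, detection reagent 30 min, then luminescence is read.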

[13] = target: Dual specificity protein kinase CLK4 (Homo sapiens) (UniProt Q9HAZ1); test: qHTS Assay for Inhibitors of CDC-like Kinase 4 (ADP-FP Assay) (AID 1795); details: Transcreener ADP fluorescence polarization; series mostly up to 50 µM; further: nearly all actives have a fitted effect of over 60% in size; further: potency means the concentration at half of the fitted maximal effect
In short: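 Recombinant human Clk4 (6.25 nM) phosphorylated RS repeat peptide (100 uM) with 1 uM ATP in Tris pH 7.5/MgCl2/EGTA/DTT/Triton buffer for one hour. ADP was quantified by Transcreener competitive fluorescence polarization against an ADP calibration curve.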

[14] = target: Ubiquitin carboxyl-terminal hydrolase 1 (Homo sapiens) (UniProt O94782); test: Inhibitors of USP1/UAF1: Pilot qHTS (AID 504865); details: purified USP1/UAF1, Ub-rhodamine cleavage fluorescence; series mostly up to 54.9 µM;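 further: rhodamine fluorescence freed from ubiquitin-rhodamine substrate followed over time; top concentration of the series differs between compounds; on the % scale 0 is the no-effect control and ±100 the full control effect; nearly all actives have a fitted effect of over 35% in size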
In short: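 USP1/UAF1 complex (1nM) preincubated with compound 15 min at room temperature, then Ub-Rho substrate (150nM final) added. Fluorescence read kinetically at 480/540 nm, 6 reads every 60 seconds. Buffer: 50mM HEPES pH 7.8, 0.5mM EDTA, 0.1 mg/ml BSA, 1mM TCEP, 0.01% Tween-20.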

[15] = Primary qHTS for small molecule stabilizers of the endoplasmic reticulum resident proteome: Secreted ER Calcium Modulated Protein (SERCaMP) assay (AID 1508630); details: SH-SY5Y GLuc-SERCaMP (Gaussia luciferase released on ER calcium loss) secretion, thapsigargin, luminescence; series mostly up to 38.4 µM; further: on the % scale 0 is the no-effect control and ±100 the full control effect
In short: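 The SH-SY5Y reporter protocol was run at 3 concentrations up to 38.3 uM (primary) or 11 concentrations (follow-up): 16 h compound, 100 nM thapsigargin for 4 h, then extracellular luciferase luminescence.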

[16] = target: Glucocorticoid receptor (Homo sapiens) (UniProt P04150); test: GR-GFP Redistribution (AID 450;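 active means compounds whose dose series gives a full or clear partial fitted curve of increased nuclear translocation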; further: potency means the concentration at half of the fitted maximal effect); details: U2OS GR-GFP nuclear translocation, laser cytometry, 2 h
[17] = qHTS Assay for Identification of Small Molecule Agonists for Hypoxia Response Element Signaling Pathway (AID 914; active means well fitted activation curve with a large enough effect in the signal ratio, with a control signal flat, not every such curve was filed as active; the % refers to the signal ratio; further: potency means the concentration at half of the fitted maximal effect); details: ME-180 (cervical carcinoma) HRE-bla reporter, beta-lactamase ratio, CoCl2, 17 h; activation: stronger effect = higher value
In short: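 Cells were plated overnight, pin-dosed with compound in a titration series, co-stimulated with EC50 CoCl2 and incubated 17 hours at 37 degrees Celsius. CCF4 substrate was then loaded, and AC50 values came from the 460nm/530nm ratio.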

[18] = measured here: cell count channel max response
[19] = measured here: lipid channel max response

Sequence of Glucocorticoid receptor (Homo sapiens) (P04150 whole entry, looked up, the tested form may be a part): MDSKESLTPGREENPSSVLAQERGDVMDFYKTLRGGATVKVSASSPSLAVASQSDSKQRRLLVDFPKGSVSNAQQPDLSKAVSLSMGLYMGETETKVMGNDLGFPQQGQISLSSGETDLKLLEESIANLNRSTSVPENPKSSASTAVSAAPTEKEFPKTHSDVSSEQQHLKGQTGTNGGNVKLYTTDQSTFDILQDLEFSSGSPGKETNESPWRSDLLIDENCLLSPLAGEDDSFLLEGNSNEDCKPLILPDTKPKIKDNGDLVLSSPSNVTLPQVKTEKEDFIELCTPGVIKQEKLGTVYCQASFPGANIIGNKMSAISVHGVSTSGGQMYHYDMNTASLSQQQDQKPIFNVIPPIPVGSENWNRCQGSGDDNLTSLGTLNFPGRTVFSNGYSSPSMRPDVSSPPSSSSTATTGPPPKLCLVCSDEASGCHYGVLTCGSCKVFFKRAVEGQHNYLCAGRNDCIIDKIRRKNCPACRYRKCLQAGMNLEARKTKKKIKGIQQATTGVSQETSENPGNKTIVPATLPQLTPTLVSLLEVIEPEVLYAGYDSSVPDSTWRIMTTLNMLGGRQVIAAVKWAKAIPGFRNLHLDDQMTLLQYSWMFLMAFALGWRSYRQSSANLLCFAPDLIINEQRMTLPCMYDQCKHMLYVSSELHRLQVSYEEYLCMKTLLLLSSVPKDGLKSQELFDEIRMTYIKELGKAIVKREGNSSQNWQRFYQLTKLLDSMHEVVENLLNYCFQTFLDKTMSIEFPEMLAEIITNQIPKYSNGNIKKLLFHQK
Sequence of Cytochrome P450 3A4 (Homo sapiens) (P08684 whole entry, looked up): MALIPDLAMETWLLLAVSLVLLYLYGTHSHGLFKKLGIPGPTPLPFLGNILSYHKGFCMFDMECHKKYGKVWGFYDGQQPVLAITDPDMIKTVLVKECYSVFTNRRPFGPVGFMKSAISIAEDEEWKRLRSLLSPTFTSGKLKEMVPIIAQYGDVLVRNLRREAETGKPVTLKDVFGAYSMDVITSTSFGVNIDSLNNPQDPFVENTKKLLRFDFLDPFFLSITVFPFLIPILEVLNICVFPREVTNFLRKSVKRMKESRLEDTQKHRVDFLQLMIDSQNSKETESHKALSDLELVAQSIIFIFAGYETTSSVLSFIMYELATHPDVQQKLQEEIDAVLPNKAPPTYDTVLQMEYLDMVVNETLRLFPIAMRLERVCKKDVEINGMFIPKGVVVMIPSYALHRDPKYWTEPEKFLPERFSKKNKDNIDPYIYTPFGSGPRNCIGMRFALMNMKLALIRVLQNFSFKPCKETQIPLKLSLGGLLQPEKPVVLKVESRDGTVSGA
Sequence of Cytochrome P450 1A2 (Homo sapiens) (P05177 whole entry, looked up): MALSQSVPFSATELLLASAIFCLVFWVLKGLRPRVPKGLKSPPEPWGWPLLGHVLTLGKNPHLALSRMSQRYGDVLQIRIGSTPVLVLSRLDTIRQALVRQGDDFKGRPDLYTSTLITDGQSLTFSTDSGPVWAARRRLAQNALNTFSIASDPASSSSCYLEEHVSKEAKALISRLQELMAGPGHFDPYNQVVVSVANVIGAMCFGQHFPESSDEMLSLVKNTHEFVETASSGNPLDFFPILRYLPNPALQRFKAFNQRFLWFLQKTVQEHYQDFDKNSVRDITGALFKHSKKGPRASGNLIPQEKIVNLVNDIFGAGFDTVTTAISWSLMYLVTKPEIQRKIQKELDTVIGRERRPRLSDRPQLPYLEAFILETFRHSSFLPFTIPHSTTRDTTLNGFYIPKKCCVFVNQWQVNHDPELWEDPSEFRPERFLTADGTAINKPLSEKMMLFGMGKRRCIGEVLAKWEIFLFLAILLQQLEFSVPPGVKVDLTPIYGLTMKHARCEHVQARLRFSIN
Sequence of Lysosomal acid glucosylceramidase (Homo sapiens) (P04062 whole entry, looked up): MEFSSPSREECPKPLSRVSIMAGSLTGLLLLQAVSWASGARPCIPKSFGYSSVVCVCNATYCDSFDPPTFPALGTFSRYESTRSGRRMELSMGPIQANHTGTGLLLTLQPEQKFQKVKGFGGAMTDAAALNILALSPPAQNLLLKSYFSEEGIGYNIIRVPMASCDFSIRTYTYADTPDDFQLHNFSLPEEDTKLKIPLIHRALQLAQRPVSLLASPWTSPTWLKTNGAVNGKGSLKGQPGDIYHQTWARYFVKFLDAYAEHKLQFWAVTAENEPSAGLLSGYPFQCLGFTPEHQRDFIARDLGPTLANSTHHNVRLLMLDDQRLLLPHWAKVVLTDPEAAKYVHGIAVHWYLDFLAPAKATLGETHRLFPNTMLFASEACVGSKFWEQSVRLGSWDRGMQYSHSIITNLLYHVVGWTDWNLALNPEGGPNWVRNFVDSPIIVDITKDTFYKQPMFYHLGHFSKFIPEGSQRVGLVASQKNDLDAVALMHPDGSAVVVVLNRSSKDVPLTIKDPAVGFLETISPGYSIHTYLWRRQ
Sequence of Ubiquitin carboxyl-terminal hydrolase 1 (Homo sapiens) (O94782 whole entry, looked up): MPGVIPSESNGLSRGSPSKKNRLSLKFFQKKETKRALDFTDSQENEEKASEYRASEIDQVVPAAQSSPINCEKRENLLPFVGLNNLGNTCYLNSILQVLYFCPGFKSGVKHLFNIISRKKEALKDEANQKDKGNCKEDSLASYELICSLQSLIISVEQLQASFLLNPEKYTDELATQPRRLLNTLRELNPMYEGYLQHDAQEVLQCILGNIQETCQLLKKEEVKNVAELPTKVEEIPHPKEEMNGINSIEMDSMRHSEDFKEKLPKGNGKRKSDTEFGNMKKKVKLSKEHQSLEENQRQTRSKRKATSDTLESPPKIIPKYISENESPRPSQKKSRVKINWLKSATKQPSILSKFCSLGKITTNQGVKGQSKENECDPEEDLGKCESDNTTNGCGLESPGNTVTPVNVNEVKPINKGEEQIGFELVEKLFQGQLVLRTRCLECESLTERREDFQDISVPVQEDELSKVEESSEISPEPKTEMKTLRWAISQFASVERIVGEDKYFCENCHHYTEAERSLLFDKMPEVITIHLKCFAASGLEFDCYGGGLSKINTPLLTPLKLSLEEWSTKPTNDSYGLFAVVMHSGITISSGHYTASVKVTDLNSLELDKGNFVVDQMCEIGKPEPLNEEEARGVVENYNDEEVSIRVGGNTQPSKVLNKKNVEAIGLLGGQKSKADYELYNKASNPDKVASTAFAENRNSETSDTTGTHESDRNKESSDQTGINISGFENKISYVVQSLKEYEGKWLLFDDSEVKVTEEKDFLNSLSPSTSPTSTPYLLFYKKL
Sequence of 3',5'-cyclic-AMP phosphodiesterase 4B (Homo sapiens) (Q07343 whole entry, looked up): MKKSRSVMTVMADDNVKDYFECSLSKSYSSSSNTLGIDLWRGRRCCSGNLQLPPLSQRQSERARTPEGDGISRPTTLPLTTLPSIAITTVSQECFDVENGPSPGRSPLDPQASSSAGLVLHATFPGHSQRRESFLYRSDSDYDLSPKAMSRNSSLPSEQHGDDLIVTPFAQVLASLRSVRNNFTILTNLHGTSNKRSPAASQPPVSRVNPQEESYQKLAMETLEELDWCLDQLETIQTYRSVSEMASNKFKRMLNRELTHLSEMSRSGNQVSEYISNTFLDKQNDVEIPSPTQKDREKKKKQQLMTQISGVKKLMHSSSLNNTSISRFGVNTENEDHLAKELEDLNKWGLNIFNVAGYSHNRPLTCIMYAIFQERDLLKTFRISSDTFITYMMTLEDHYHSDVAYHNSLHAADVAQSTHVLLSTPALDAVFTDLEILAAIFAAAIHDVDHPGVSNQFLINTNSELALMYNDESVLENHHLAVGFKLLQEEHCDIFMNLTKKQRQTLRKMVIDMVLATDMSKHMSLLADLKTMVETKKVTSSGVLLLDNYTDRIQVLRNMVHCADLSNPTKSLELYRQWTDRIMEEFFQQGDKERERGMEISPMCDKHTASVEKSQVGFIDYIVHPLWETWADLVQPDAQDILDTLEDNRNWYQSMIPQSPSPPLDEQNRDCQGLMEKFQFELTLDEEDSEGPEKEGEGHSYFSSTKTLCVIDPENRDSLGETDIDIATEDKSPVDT
Sequence of Dual specificity protein kinase CLK4 (Homo sapiens) (Q9HAZ1 whole entry, looked up): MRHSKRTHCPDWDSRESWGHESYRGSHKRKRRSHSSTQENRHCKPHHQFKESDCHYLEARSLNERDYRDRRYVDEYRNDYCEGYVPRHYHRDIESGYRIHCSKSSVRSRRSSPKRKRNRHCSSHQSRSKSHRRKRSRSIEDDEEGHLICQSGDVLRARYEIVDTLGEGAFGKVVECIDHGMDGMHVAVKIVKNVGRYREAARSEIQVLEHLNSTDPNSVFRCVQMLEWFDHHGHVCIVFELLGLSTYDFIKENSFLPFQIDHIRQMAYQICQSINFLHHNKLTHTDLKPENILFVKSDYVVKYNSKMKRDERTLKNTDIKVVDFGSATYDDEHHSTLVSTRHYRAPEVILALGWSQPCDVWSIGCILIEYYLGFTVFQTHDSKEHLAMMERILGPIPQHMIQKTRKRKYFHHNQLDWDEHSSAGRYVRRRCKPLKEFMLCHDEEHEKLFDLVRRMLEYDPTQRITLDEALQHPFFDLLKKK

CN(C)C(=O)c1ccc(-c2ccc3ncnc(N(C)C)c3c2)cc1
19.1%: max response [10, 18]
active: Potency [3] 20 µM | Potency [11] 25.1 µM | Potency [12] 28.2 µM
inactive: Potency [1] > 11.4 µM | activity change, negative = inhibition [2] -20.2% | activity change, negative = inhibition [4] 9.63% | activity, negative = inhibition [5] -6.55% | Potency [6] > 46 µM | outcome [7] | Potency [8] | Potency [9] | activity change, negative = inhibition [10] 4.12% | Potency [13] | Potency [14] | Potency [15]
22.2%: max response [10, 19]

CN(Cc1ccco1)c1ncncc1-c1ccoc1
active: Potency [3] 15.8 µM
28.4%: max response [10, 19]
22.8%: max response [10, 18]
inactive: Potency [1] > 11.4 µM | activity change, negative = inhibition [2] -12.2% | activity change, negative = inhibition [4] -18.1% | activity, negative = inhibition [5] -2% | Potency [6] > 46 µM | outcome [7] | Potency [8] | Potency [9] | activity change, negative = inhibition [10] 6.13% | Potency [11] | Potency [12] | Potency [13] | Potency [14] | Potency [15]

CC(=O)NCCNc1ncnc2ccc(-c3c(C)noc3C)cc12
inactive: Potency [1] > 11.4 µM | activity change, negative = inhibition [2] 12.8% | activity, negative = inhibition [5] -17.9% | Potency [16] > 46 µM | Potency [6] > 46 µM | outcome [7] | Potency [8] | Potency [9] | activity change, negative = inhibition [10] 3.36% | Potency [14] | Potency [15]
active: Potency [3] 15.8 µM | Potency [17] 3.16 µM | Potency [11] 7.08 µM | Potency [12] 6.31 µM | Potency [13] 7.08 µM
28.8%: max response [10, 18]
29.5%: max response [10, 19]

COCCn1c(=O)c(C)nc2cnc(Oc3ccc(OC)cc3)nc21
27.3%: max response [10, 19]
inactive: Potency [1] > 11.4 µM | activity change, negative = inhibition [2] -18.9% | activity change, negative = inhibition [4] 7.53% | activity, negative = inhibition [5] -8.21% | Potency [16] > 9.22 µM | outcome [7] | Potency [8] | Potency [9] | activity change, negative = inhibition [10] 1.21% | Potency [11] | Potency [12] | Potency [13] | Potency [14] | Potency [15]
29.1%: max response [10, 18]
active: Potency [3] 15.8 µM

COCCNc1nc(-c2ccccc2OC)nc2ccccc12
active: Potency [3] 0.794 µM
15.3%: max response [10, 18]
inactive: Potency [1] > 2.29 µM | activity change, negative = inhibition [2] 12.5% | activity change, negative = inhibition [4] 8.54% | Potency [16] > 46 µM | Potency [6] > 46 µM | outcome [7] | Potency [8] | Potency [9] | activity change, negative = inhibition [10] 6.78% | Potency [11] | Potency [12] | Potency [13] | Potency [14] | Potency [15]
15.6%: max response [10, 19]

N#Cc1cccc(-c2nc3cnc(N4CCOCC4)nc3n(C[C@H]3CCCO3)c2=O)c1
11.4%: max response [10, 19]
inactive: Potency [1] > 11.4 µM | activity change, negative = inhibition [2] -1.16% | activity change, negative = inhibition [4] 1.23% | activity, negative = inhibition [5] 6.63% | Potency [6] > 46 µM | outcome [7] | Potency [8] | activity change, negative = inhibition [10] 4.04% | Potency [11] | Potency [12] | Potency [13] | Potency [14] | Potency [15]
active: Potency [3] 0.794 µM
10%: max response [10, 18]
